Screens from PubChem BioAssay.
Only some compounds are listed: those with a hit (about 2.8% of all), similar ones and a draw of the others.
B2AR ag = activates human beta-2 adrenergic receptor causing internalization. actives 0.43% (n = 340,000). Am2.2-beta2AR cells, FAP receptor internalization, flow cytometry. response, % (no concentration beside the values). AID 504454;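 active = response above a set limit, near 3 SD of response in nonfluorescent compounds, cut at about 42% in these data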
Target sequence (P07550 whole entry, looked up): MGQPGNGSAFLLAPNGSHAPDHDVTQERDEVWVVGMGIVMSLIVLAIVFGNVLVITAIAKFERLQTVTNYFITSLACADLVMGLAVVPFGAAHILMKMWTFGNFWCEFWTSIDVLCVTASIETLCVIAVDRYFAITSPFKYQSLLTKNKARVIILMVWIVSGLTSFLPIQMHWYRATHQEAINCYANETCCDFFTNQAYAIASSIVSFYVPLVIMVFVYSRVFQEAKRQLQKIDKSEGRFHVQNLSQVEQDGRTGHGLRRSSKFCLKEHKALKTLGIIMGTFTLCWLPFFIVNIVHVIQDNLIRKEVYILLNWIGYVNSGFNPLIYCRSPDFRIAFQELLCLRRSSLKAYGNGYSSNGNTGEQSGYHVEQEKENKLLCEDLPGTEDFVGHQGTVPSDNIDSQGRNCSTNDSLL
KKLEB tox = reduces viability of KKLEB cystic fibrosis airway cells | KKLEB CF airway cells viability, ATPlite luminescence, overnight; hits give low values; cells stimulated with P. aeruginosa culture filtrate | activity change (cytotoxicity), % at 5 µM | actives 0.36% (n = 360,000);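 active = corrected activity change at or below -50% at 5 µM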
HIF-2a block = HIF-2a inhibition | 786-0 RCC cells HIF-2a reporter, luciferase luminescence, overnight | inhibition, % at 18.8 µM | actives 0.72% (n = 360,000) | AID 624352;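 active = inhibition of the luminescence signal of 40% or more relative to plate controls, in a single-dose primary screen at 18.75 µM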
Peg3 prom inh = Peg3 promoter activity inhibition; HeLa PEG-Prom luciferase reporter, luminescence, overnight; inhibition, % at 20 µM; actives 1.7% (n = 360,000); AID 588405;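 active = inhibition of at least 50% at 20 µM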
MITF TRPM1 inh = reduces MITF-dependent TRPM1 promoter luciferase signal; SK-MEL-5 TRPM1 promoter luciferase, 24 h; inhibition, % at 12.5 µM; actives 0.83% (n = 330,000); AID 488899;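 active = mean inhibition across replicates of 60% or more, whatever share of single replicates reaches that level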
CF NFkB inh = blocks PAF-induced NF-kB reporter in cystic fibrosis cells; actives 0.86% (n = 360,000); KKLEB NF-kB-GFP reporter, GFP fluorescence overnight; inhibition, % at 5 µM;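 active = at least 50% inhibition at 5 µM, scaled per plate between neutral and stimulator controls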;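 also: PAF is a Pseudomonas aeruginosa culture filtrate used as stimulus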
CF NFkB inh conf = CF NF-kB inhibition confirmation, single concentration; shares compounds with CF NFkB inh; KKLEB CF airway cells, PAF-induced NF-kB-GFP fluorescence, overnight; inhibition, % at 5 µM; actives 64% (n = 1,300); AID 602472; in the data active = inhibition above about 40%;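 also: stimulus PAF is a Pseudomonas aeruginosa filtrate and not platelet activating factor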
Mdm2-MdmX confirm = confirmation of inhibitors of human Mdm2/MdmX interaction, set 2 | actives 99% (n = 740) | SaOS-2 split-luciferase Mdm2/MdmX complementation, luminescence | AID 504601 | shares compounds with HIF-2a block | inhibition, % at 8 µM;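 active = mean inhibition of the luminescence signal across two replicates at or above 26 percent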
HIF-2a inh conf = HIF-2a inhibition, single concentration confirmation. AID 651580. actives 56% (n = 1,800). shares compounds with HIF-2a block. inhibition, % at 18.8 µM. 786-0 RCC cells, HIF-2a luciferase reporter luminescence, overnight;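 active = mean inhibition across four replicates of at least 40 percent at the single tested concentration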
HIF-1a counter = inhibits HIF-1a reporter, a counter-screen for HIF-2a inhibitors; inhibition, % at 18.8 µM; actives 72% (n = 1,800); MiaPaCa-2 HIF-1a luciferase reporter, desferoxamine, overnight; AID 651589; shares compounds with HIF-2a block;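 active = mean inhibition of the reporter signal across four replicates at the single tested dose of 50% or more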
Large screens that a line does not name were inactive (follow-up assays come after a bar, where shown).

CS(=O)(=O)N1Cc2cc(C(=O)NCC3CCCCC3)nc(-c3cccc(-c4cccnc4)c3)c2[C@H]1CCO	none (no result: B2AR ag, KKLEB tox, Peg3 prom inh, MITF TRPM1 inh, CF NFkB inh)
CCCCN(CCCNC(=O)c1ccc2c(c1)NC(=O)CN2C)c1ccccc1	HIF-2a block 45, Peg3 prom inh 66, CF NFkB inh 65 (no result: B2AR ag, MITF TRPM1 inh) | CF NFkB inh conf inactive | HIF-2a inh conf 49 | HIF-1a counter 94
COc1ccc(OCC(=O)Nc2nonc2NC(=O)COc2ccc(OC)cc2)cc1	none
COc1ccc(C2CC(c3ccc4ccccc4c3)=NN2C(=O)CN2CCC(C(N)=O)CC2)cc1 (stereo not drawn)	none
O=[N+]([O-])c1ccc(C[n+]2cccc3c4ccccc4ccc32)cc1	none
COc1ccc2nc(Nc3nc(CSc4nc5ccccc5[nH]4)cc(=O)[nH]3)nc(C)c2c1	Peg3 prom inh 98, CF NFkB inh 103 | CF NFkB inh conf 101
Cc1cc(NC(=O)CCCN2C(=O)/C(=C/c3ccccc3Cl)SC2=S)no1	none
CC(NC(=O)CCc1nnc(-c2ccc(-c3ccccc3)cc2)o1)c1nccs1 (stereo not drawn)	HIF-2a block 40.1 | HIF-2a inh conf 51.2 | HIF-1a counter inactive
CC(=O)c1ccc(Nc2ncnc3ccc(Br)cc23)cc1	CF NFkB inh 60.3 (no result: B2AR ag, MITF TRPM1 inh) | CF NFkB inh conf 46.1
O=C1NC[C@H](Cc2ccccc2)N(C[C@H]2CCCN2C[C@H](Cc2ccccc2)N2C[C@H](Cc3ccccc3)N(CC3CCCCCC3)C(=O)C2=O)C1=O	HIF-2a block 80.4, Peg3 prom inh 53.7, CF NFkB inh 56.1 | CF NFkB inh conf inactive | HIF-2a inh conf inactive | HIF-1a counter 105.5
COc1cc2c(c(OC)c1OC)-c1ccc(OC)c(=O)cc1[C@@H](NC(C)=O)CC2	none
CCNC(=O)OCCC12CC3CC(CC(C3)C1)C2	none
Cc1nnc(SCC(=O)NC23CC4CC(CC(C4)C2)C3)n(N)c1=O	HIF-2a block 68 | HIF-2a inh conf inactive | HIF-1a counter inactive
O=C(Nc1cccc(C(F)(F)F)c1)c1cccc2c(-c3cccnc3)coc12	none (no result: B2AR ag, MITF TRPM1 inh)
Cc1ccc(S(=O)(=O)CC(CN2CCCCC2)N2CCCCC2)cc1 (stereo not drawn)	MITF TRPM1 inh 69, CF NFkB inh 53 | CF NFkB inh conf 57
CC(=O)N(CC(C)C(=O)O)c1c(I)cc(I)c(N)c1I (stereo not drawn)	CF NFkB inh 64 | CF NFkB inh conf inactive
COc1ccccc1/C=C/C(=O)c1c2c(c(C)[nH]c1=O)CCCC2	HIF-2a block 73, Peg3 prom inh 98, MITF TRPM1 inh 64, CF NFkB inh 54 | CF NFkB inh conf 51 | Mdm2-MdmX confirm 103 | HIF-2a inh conf 63 | HIF-1a counter 88
O=C(Cn1ncc(Cl)c(Cl)c1=O)c1ccc(Cl)cc1	HIF-2a block 96.1, Peg3 prom inh 108.1, MITF TRPM1 inh 80.4 | HIF-2a inh conf inactive | HIF-1a counter 105.8
COc1ccc(CNc2nn3c(-c4cccc(C(=O)N(C)C)c4)cnc3s2)cc1	Peg3 prom inh 56, CF NFkB inh 84 (no result: B2AR ag, MITF TRPM1 inh) | CF NFkB inh conf 91
CCOc1cccc(/C=C(\C#N)C(=O)NC2CC2)c1	none
CC1(C(=O)NS(=O)(=O)c2cccc(OC(F)F)c2)CCN1C(=O)Cc1ccsc1 (stereo not drawn)	none (no result: B2AR ag, MITF TRPM1 inh)
